Laboratory results as given in the antibiotic and cytotoxicity screens of Wong et al. (2023).
Out of some 39,000 compounds screened, about 3,300 (8.5%) were called active. For the sample, actives were picked, then their nearest neighbours and some compounds at random.

These compounds were tested on HepG2 (assay: cytotoxicity call (relative viability < 0.9)). Conditions: 10 µM.

Compound | cytotoxicity call
Cc1cc(C(=O)Nc2cccc3c2O[C@@H](CN(C)Cc2ccc(C(=O)O)cc2)[C@@H](C)CN([C@H](C)CO)C3=O)n(C)n1 | inactive
C[C@@H]1CN([C@@H](C)CO)C(=O)c2cc(NC(=O)Nc3ccccc3)ccc2O[C@@H]1CN(C)Cc1ccc(C(F)(F)F)cc1 | active
C[C@@H]1CCCCO[C@H](CN(C)Cc2ccccc2)[C@@H](C)CN([C@H](C)CO)C(=O)c2cc(NS(=O)(=O)c3ccc(F)cc3)ccc2O1 | inactive
C/C=C/c1ccc2c(c1)O[C@H](CN(C)Cc1ccc(C(=O)O)cc1)[C@@H](C)CN([C@@H](C)CO)S2(=O)=O | inactive
C[C@@H]1CCCCO[C@H](CN(C)Cc2ccncc2)[C@H](C)CN([C@@H](C)CO)C(=O)c2cc(NC(=O)Nc3cccc4ccccc34)ccc2O1 | active
COC(=O)CCc1ccc(OC)cc1O | inactive
C[C@H](CO)N1C[C@H](C)[C@H](CN(C)C(=O)c2cccc(F)c2)Oc2cc(C#CC3CC3)ccc2S1(=O)=O | inactive
C[C@@H]1CCCCO[C@H](CN(C)C(=O)Nc2ccc(F)cc2)[C@H](C)CN([C@H](C)CO)C(=O)c2cc(NC(=O)Cc3ccccc3)ccc2O1 | inactive
C[C@H](CO)N1C[C@H](C)[C@@H](CN(C)C(=O)Nc2ccccc2C(F)(F)F)OCc2cn(nn2)CCCC1=O | inactive
C[C@@H]1CN([C@H](C)CO)C(=O)c2cc(NC(=O)Nc3cccc4ccccc34)ccc2O[C@@H](C)CCCCO[C@@H]1CN(C)Cc1ccc(C(=O)O)cc1 | inactive
C[C@@H]1CCCCO[C@H](CN(C)S(=O)(=O)c2ccccc2)[C@H](C)CN([C@@H](C)CO)C(=O)c2cc(NS(=O)(=O)c3ccc(Cl)cc3)ccc2O1 | inactive
O=C1C(O)=C(C2CCC(c3ccc(Cl)cc3)CC2)C(=O)c2ccccc21 (stereo not given) | active
COc1ccc(NC(=O)Nc2cccc3c2O[C@@H](CN(C)Cc2ccc(C(F)(F)F)cc2)[C@@H](C)CN([C@H](C)CO)C3=O)cc1 | inactive
COc1ccc(NC(=O)Nc2ccc3c(c2)C(=O)N([C@H](C)CO)C[C@H](C)[C@@H](CN(C)Cc2ccc(Cl)c(Cl)c2)O3)cc1 | inactive
C=CCC[C@@H](Cc1ccc(F)cc1)C(=O)OC[C@H]1CCCN1C(=O)[C@H](CC=C)CC(=O)N(CCO)Cc1ccccc1 | inactive
C[C@@H]1CN([C@@H](C)CO)C(=O)c2cc(NS(=O)(=O)c3ccc(Cl)cc3)ccc2O[C@@H](C)CCCCO[C@@H]1CN(C)C(=O)Nc1ccc(F)cc1 | inactive
C[C@@H]1CN([C@@H](C)CO)C(=O)c2cccc(NC(=O)c3ccncc3)c2O[C@@H]1CN(C)S(=O)(=O)c1ccccc1 | active
COc1ccc2c3c([nH]c2c1)[C@H](CO)N(C[C@]13CCN(CC1)Cc1ccccc1)C(=O)CN1CCOCC1 | active
CN1CCN(C(=O)C[C@H]2CC[C@@H]3[C@@H](COc4ccc(NC(=O)c5cccs5)cc4C(=O)N3C)O2)CC1 | inactive
C[C@@H]1CN([C@@H](C)CO)C(=O)c2cccc(NC(=O)Nc3ccc(C(F)(F)F)cc3)c2O[C@@H]1CN(C)C(=O)Nc1ccc(C(F)(F)F)cc1 | active
CCc1nc2ccccc2c(N)c1C | inactive
NC(Cc1cc(I)c(Oc2cc(I)c(O)c(I)c2)c(I)c1)C(=O)[O-].[Na+] (stereo not given) | inactive

Compound | cytotoxicity call
C[C@@H]1O[C@@H](O[C@@H]2[C@@H](O)[C@H](C)O[C@@H](OC[C@H]3O[C@@H](Oc4c(-c5ccc(O)c(O)c5)oc5cc(O)cc(O)c5c4=O)[C@@H](O)[C@@H](O)[C@@H]3O)[C@@H]2O)[C@H](O)[C@H](O)[C@H]1O | inactive
COc1ccc(S(=O)(=O)Nc2ccc3c(c2)C(=O)N([C@@H](C)CO)C[C@@H](C)[C@@H](CN(C)C(=O)Nc2ccc4c(c2)OCO4)OCCCC[C@H](C)O3)cc1 | inactive
CO[C@H]1/C=C\O[C@@]2(C)Oc3c(C)c(O)c4c(c3C2=O)[C@]2(C=C(NC(=O)/C(C)=C\C=C/[C@@H](C)[C@@H](O)[C@@H](C)[C@@H](O)[C@@H](C)[C@@H](OC(C)=O)[C@@H]1C)C4=O)OCC(=O)O2 | inactive
C[C@@H]1CCCCO[C@@H](CN(C)Cc2ccc3c(c2)OCO3)[C@H](C)CN([C@@H](C)CO)C(=O)c2cc(NS(=O)(=O)c3ccc(F)cc3)ccc2O1 | inactive
CCCCCCCc1c(C)c(O)cc2c1[nH]c1ccccc12 | inactive
Cc1ccc(S(=O)(=O)N[C@@H](Cc2ccccc2)C(=O)NCCn2cc(CN3C(=O)COC[C@H]3c3ccccc3)nn2)cc1 | inactive
CNC(=O)C[C@@H]1CC[C@H]2[C@@H](COC[C@H](O)CN2C(=O)c2ccc3c(c2)OCO3)O1 | inactive
COc1ccc(NC(=O)N(C)C[C@@H]2OCCCC[C@@H](C)Oc3ccc(NC(=O)NC(C)C)cc3C(=O)N([C@H](C)CO)C[C@H]2C)cc1 | inactive
C[C@H]1CN([C@@H](C)CO)C(=O)Cc2cc(NC(=O)CCCCCC(=O)Nc3ccccc3N)ccc2O[C@@H]1CN(C)C(=O)Nc1cccc2ccccc12 | inactive
C=C[C@@H]1C[C@]1(NC(=O)[C@@H]1C[C@@H]2CN1C(=O)[C@H](C(C)(C)C)NC(=O)O[C@@H]1C[C@H]1CCCCCc1nc3ccc(OC)cc3nc1O2)C(=O)NS(=O)(=O)C1CC1 | inactive
C[C@@H]1CN([C@@H](C)CO)C(=O)c2cc(NC(=O)Nc3ccc4c(c3)OCO4)ccc2O[C@@H](C)CCCCO[C@@H]1CN(C)Cc1ccc(C(F)(F)F)cc1 | inactive
C[C@@H]1CCCCO[C@@H](CN(C)CC2CCCCC2)[C@H](C)CN([C@@H](C)CO)C(=O)c2cc(NC(=O)c3ccccc3)ccc2O1 | inactive
COc1ccc(S(=O)(=O)Nc2cccc3c2O[C@@H](CN(C)Cc2ccc(-c4ccccc4)cc2)[C@@H](C)CN([C@@H](C)CO)C3=O)cc1 | inactive
CCc1cccc(NC(=O)O[C@H]2[C@H](OC(=O)Nc3ccccc3-c3ccccc3)[C@H](OC(=O)Nc3ccccc3-c3ccccc3)[C@@H](OC)O[C@@H]2CO)c1 | inactive
COc1ccc(S(=O)(=O)Nc2ccc3c(c2)C(=O)N([C@H](C)CO)C[C@@H](C)[C@H](CN(C)C(=O)Nc2cccc4ccccc24)O3)cc1 | inactive
C[C@@H]1CN([C@H](C)CO)C(=O)c2cc(NS(=O)(=O)c3cccs3)ccc2O[C@H]1CN(C)S(=O)(=O)c1ccc(F)cc1 | inactive
CN1C(=O)c2cc(NC(=O)Nc3ccccc3F)ccc2OC[C@H]2O[C@@H](CC(=O)NCc3ccc(-c4ccccc4)cc3)CC[C@@H]21 | inactive
COc1ccc(NC(=O)Nc2cccc3c2O[C@@H](CN(C)Cc2ccc(-c4ccccc4)cc2)[C@H](C)CN([C@H](C)CO)C3=O)cc1 | active
COc1ccc(NC(=O)Nc2ccc3c(c2)CC(=O)N([C@H](C)CO)C[C@@H](C)[C@@H](CN(C)S(=O)(=O)c2cn(C)cn2)O3)cc1 | inactive
COCC#Cc1ccc2c(c1)O[C@H](CN(C)C(=O)COC)[C@H](C)CN([C@@H](C)CO)S2(=O)=O | inactive
COc1ccc2c3c(n(c2c1)C)[C@@H](CO)N(C[C@]13CCN(CC1)Cc1ccccc1F)C(=O)Nc1ccc(cc1)F | active
C[C@@H]1CN([C@@H](C)CO)C(=O)c2cccc(NC(=O)c3nc4ccccc4s3)c2O[C@H]1CN(C)Cc1ccc(-c2ccccc2)cc1 | inactive

Compound | cytotoxicity call
Cn1nc(O)c(=O)[nH]c1=S | inactive
C[C@H]1CN([C@@H](C)CO)S(=O)(=O)c2ccc(C#CCC3CCCC3)cc2O[C@@H]1CN(C)C(=O)CN(C)C | inactive
C[C@@H]1CCCCO[C@@H](CN(C)C(=O)Cc2ccccc2)[C@H](C)CN([C@H](C)CO)C(=O)c2cc(NC(=O)Nc3ccc(F)cc3)ccc2O1 | active
COc1ccc2c3c(n(c2c1)C)[C@H](CO)N(C[C@]13CN(CC2CCOCC2)C1)C(=O)Cc1ccccn1 | inactive
C[C@@H]1CCCCO[C@@H](CN(C)S(=O)(=O)c2ccc(Cl)cc2)[C@@H](C)CN([C@H](C)CO)C(=O)c2cc(NC(=O)c3ccncc3)ccc2O1 | inactive
C[C@@H]1CCCCO[C@@H](CN(C)S(=O)(=O)c2cn(C)cn2)[C@@H](C)CN([C@H](C)CO)C(=O)c2cc(NS(C)(=O)=O)ccc2O1 | inactive
CC1=C(/C=C/C(C)=C/C=C/C(C)=C/C=C/C=C(C)/C=C/C=C(C)/C=C/C2=C(C)C(=O)[C@@H](O)CC2(C)C)C(C)(C)C[C@H](O)C1=O | inactive
CNC(=O)N1CCN(Cc2cnn(C)c2)C[C@]2(CCCC(=O)N2)C1 | inactive
C[C@H]1CN([C@@H](C)CO)C(=O)c2cc(NS(=O)(=O)c3ccc(Cl)cc3)ccc2O[C@@H]1CN(C)Cc1ccc(C(F)(F)F)cc1 | inactive
CO[C@H]1CN(C)C(=O)c2ccc(NC(=O)Nc3cccc(Cl)c3)cc2OC[C@H](C)N(C(=O)Nc2c(C)noc2C)C[C@H]1C | inactive
C[C@@H]1CN([C@H](C)CO)C(=O)c2cc(NS(=O)(=O)c3ccc(Cl)cc3)ccc2O[C@@H](C)CCCCO[C@H]1CN(C)Cc1ccc(Cl)c(Cl)c1 | active
C[C@H](CO)N1C[C@H](C)[C@H](CN(C)S(=O)(=O)c2cccs2)Oc2ccc(NC(=O)CCN3CCOCC3)cc2CC1=O | inactive
COc1ccc(NC(=O)N2C[C@@H](O)COC[C@H]3O[C@@H](CC(=O)NCc4ccccc4OC)CC[C@@H]32)cc1 | inactive
COc1ccc([Si](C)(C)[C@H]2[C@H](CCO)O[C@@]3(C(=O)N(Cc4cccc(N(C=O)c5ccccc5)c4)c4ccccc43)[C@@H]2C)cc1 | active
COc1ccc(NC(=O)Nc2ccc3c(c2)C(=O)N([C@H](C)CO)C[C@H](C)[C@@H](CN(C)S(=O)(=O)c2ccc(F)cc2)OCCCC[C@H](C)O3)cc1 | inactive
c1cnc2nccn2c1 | inactive
COc1ccc(CN(C)C[C@H]2OCCCC[C@H](C)Oc3ccc(NC(=O)Nc4ccc(C(F)(F)F)cc4)cc3C(=O)N([C@H](C)CO)C[C@H]2C)cc1 | active
COc1cc(N2CCC(N(C)C)CC2)ccc1Nc1ncc(Cl)c(Nc2ccccc2P(C)(C)=O)n1 | active
C[C@H]1CN([C@@H](C)CO)S(=O)(=O)c2ccc(C#Cc3ccc(F)cc3)cc2O[C@H]1CN(C)S(=O)(=O)c1cn(C)cn1 | inactive
C[C@H]1CN([C@@H](C)CO)C(=O)c2cccc(NC(=O)c3ccc(-c4nccs4)cc3)c2O[C@@H]1CN(C)CC1CCCCC1 | inactive
C[C@@H]1CN([C@@H](C)CO)C(=O)c2cccc(NC(=O)CCCCCC(=O)Nc3ccccc3N)c2O[C@@H]1CN(C)C(=O)Nc1ccc(C(F)(F)F)cc1 | inactive
